Measured values from PubChem BioAssay (NCATS).
Several values for one entry are separate records, joined by “and”; a condition that tells them apart may be missing. Equal values may be shown once. Inconclusive results are not listed. Entries that show only a call come without a potency. Activity calls are given as the source filed them. The call rests on the fitted dose curve; in most records, active means well fitted cell-killing curve with a large enough effect; inconclusive means small, poorly fitted or top-dose-only effect; inactive means flat fitted curve, though single readings scatter.

test: Cellular viability qHTS for adrenocortical cancer (ACC) cell line NCI-H295R (AID 1963990); conditions: CellTiter-Glo ATP luminescence, 48 h; series mostly up to 46.1 µM; further: nearly all actives have a fitted effect of over 60% in size
Outline: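 IC50 and maximal efficacy derive from four-parameter logistic modelling of titration curves, with reads scaled between DMSO-only wells (0%) and doxorubicin hydrochloride (100% inhibition). Compounds spanned up to 46 uM over 48 h.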
Potency means the concentration at half of the fitted maximal effect.

SMILES	Potency	activity change, negative = viability loss
COc1cc(C[C@@H](C)N)c(OC)cc1C	inactive	
COc1ccc2c3c1O[C@H]1[C@@H](O)C=C[C@H]4[C@@H](C2)N(C)CC[C@@]341	10 µM (active)	
Clc1cccc(N2CCNCC2)c1	inactive	
COc1cc2c(cc1F)C(c1ccccc1Cl)=Nc1c(n[nH]c1C)N2	inactive	
NCC(O)c1ccc(O)cc1 (centres undefined)	inactive	
COc1ccc(OC)c(CC(C)N)c1 (centres undefined)	inactive	
CCC(OC(C)=O)C(CC(C)NC)(c1ccccc1)c1ccccc1 (centres undefined)	15.8 µM (active)	
Oc1ccc(Cl)cc1Cc1ccccc1	12.6 µM (active) and 23.1 µM (active)	
COc1ccccc1N1CCNCC1	inactive	
Cc1nnc2n1-c1sc(CCc3ccc(CC(C)C)cc3)cc1C(c1ccccc1Cl)=NC2C (centres undefined)	8.2 µM (active)	
C[C@@]12OC(=O)[C@]1([C@@H](O)[C@@H]1C=CCCC1)NC(=O)[C@@H]2CCCl	0.398 µM (active)	
CCC1(c2ccccc2)C(=O)N(COC)C(=O)N(COC)C1=O	inactive	
NCc1cccnc1	inactive	
NP(N)(=O)NC(=O)c1ccc(F)cc1	inactive	
CN1C(=O)NC(=O)C(C)(C2=CCCCC2)C1=O (centres undefined)	inactive	
NCC(CC(=O)O)c1ccc(Cl)cc1 (centres undefined)		-4.36% [at 0.587 µM] (inactive)
CCC(=O)OC1(c2ccccc2)CCN(C)CC1	inactive	
ClC1=C(Cl)C2(Cl)C(CBr)CC1(Cl)C2(Cl)Cl (centres undefined)	inactive	
CCN(CC)CCOC(=O)C(C)(c1ccccc1)c1ccccc1	inactive	
Nc1ccccc1	inactive	

SMILES	Potency	activity change, negative = viability loss
COc1ccc(Cc2nccc3cc(OC)c(OC)cc23)cc1OC	inactive	
COC12C(COC(N)=O)C3=C(C(=O)C(C)=C(N)C3=O)N1CC1C2N1C (centres undefined)	15.8 µM (active)	
COc1ccc(C(=O)N2CCCC2=O)cc1	inactive	
Cc1ccc(N=CN(C)C=Nc2ccc(C)cc2C)c(C)c1	inactive	
c1ccc2c(c1)Sc1ccccc1N2CC1CN2CCC1CC2 (centres undefined)	16.4 µM (active)	
CC(C)=CC1C(C(=O)OCN2C(=O)C3=C(CCCC3)C2=O)C1(C)C (centres undefined)	inactive	
O=C1OC(c2ccc(O)c(S(=O)(=O)O)c2)(c2ccc(O)c(S(=O)(=O)O)c2)c2c(Br)c(Br)c(Br)c(Br)c21	inactive	
C/C=C(\C)C(=O)N[C@@H](c1ccccc1)[C@@H](O)C(=O)O[C@H]1C[C@@]2(O)[C@@H](OC(=O)c3ccccc3)[C@@H]3[C@]4(OC(C)=O)CO[C@@H]4C[C@H](O)[C@@]3(C)C(=O)[C@H](OC(C)=O)C(=C1C)C2(C)C	0.891 µM (active)	
C[C@]12CC[C@H]3[C@@H](CC[C@@]45O[C@@H]4C(O)=C(C#N)C[C@]35C)[C@@H]1CC[C@@H]2O	28.2 µM (active)	
C[C@]12CC[C@@H]3c4ccc(OC(=O)N(CCCl)CCCl)cc4CC[C@H]3[C@@H]1CC[C@@H]2O	inactive	
CCN(C(C)=O)c1cccc(-c2ccnc3c(C#N)cnn23)c1	inactive	
C/C(=C\c1csc(C)n1)[C@@H]1C[C@@H]2O[C@@H]2CCC[C@H](C)[C@H](O)[C@@H](C)C(=O)C(C)(C)[C@@H](O)CC(=O)O1	0.0224 µM (active)	
COc1ccc2c(c1OC)C(=O)O[C@H]2[C@@H]1c2cc3c(cc2CCN1C)OCO3	inactive	
CN1[C@H]2CC(O)C[C@H]1[C@H]1O[C@H]12 (some centres undefined)	inactive	
CO[C@H]1CCC(O[C@H]2C[C@H]([C@]3(C)CC[C@]4(C[C@H](O)[C@@H](C)[C@@H]([C@@H](C)/C=C(\C)C(=O)[C@H](C)C[C@H](C)C(=O)O)O4)O3)O[C@]3(O[C@@H]([C@H]4O[C@@](O)(CO)[C@H](C)C[C@@H]4C)C[C@@H]3C)[C@@H]2C)O[C@@H]1C (some centres undefined)	1.12 µM (active)	
O=C(NC(=O)c1c(F)cccc1F)Nc1cc(Cl)c(OC(F)(F)C(F)C(F)(F)F)cc1Cl (centres undefined)	inactive	
O=C(Nc1ccncc1)C(=O)c1cn(Cc2ccc(Cl)cc2)c2ccccc12	0.126 µM (active)	
C/C1=C/C[C@@H](/C(C)=C/c2csc(C)n2)OC(=O)C[C@H](O)C(C)(C)C(=O)[C@H](C)[C@@H](O)[C@@H](C)CCC1	0.0224 µM (active)	
Clc1ccc(CCC(Cn2ccnc2)Sc2c(Cl)cccc2Cl)cc1 (centres undefined)	20.6 µM (active) and 35.5 µM (active)	
